Test results taken from PubChem BioAssay AID652208 (Broad Institute, 2013).
Potency and affinity values are given separately. Calls of active or inactive are those of the source.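 How the source made its calls: active means Loss of cell signal with fitted half-effect dose at or below twice the top valid tested dose; inconclusive means Poor fit, or flat fit from -70 to -30 percent; inactive means Half-effect above limit, rising signal, or flat within 30 percent.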

Assay: viability loss in HEK293T cells – cell-based, cherry-picks, cytotoxicity control for HIV Vif inhibitor project, dose response (AID 652208);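 further: 0% = median neutral control wells and -100% = median staurosporine control wells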
Details: CellTiter-Glo luminescence, 24 h; series mostly up to 26 µM; activity change, negative = cytotoxicity: at the top concentration

Row | Compound | activity change, negative = cytotoxicity
1 | COc1ccc([C@H]2CC(=O)C=C(c3cc4ccccc4s3)C2)cc1 | -12.1% (inactive)
2 | COc1ccc2nc(N3C(=O)C(O)=C(C(=O)c4ccco4)C3c3ccccc3OC)sc2c1 (stereo not drawn) | 7.88% (inactive)
3 | COc1ccc(-c2cc(C(=O)Nc3cnn(Cc4ccccc4C)c3)no2)cc1OC | -10.7% (inactive)
4 | Cc1nnc(NC(=O)Cn2nc(C)c3ccccc3c2=O)s1 | -11.4% (inactive)
5 | O=C(CSc1ncccn1)NC(=O)Nc1ccc2c(c1)OCCO2 | -4.69% (inactive)
6 | Cc1ccc(Nc2nc(N)nc(CSc3nnc(-c4ccncc4)o3)n2)cc1 | -4.38% (inactive)
7 | Cc1ccc(N(C)S(=O)(=O)c2ccc(-c3ccc(=O)[nH]n3)s2)cc1C | -19.2% (inactive)
8 | CNC(=O)c1ccc(NC(=O)c2cc(S(=O)(=O)N(C)C)ccc2N2CCCC2)cc1 | -3.29% (inactive)
9 | CCOc1ccc(NC(=O)CN(C)C(=O)c2cc(S(=O)(=O)N3CCCCC3)ccc2Cl)cc1OCC | 9.74% (inactive)
10 | COc1ccccc1C(C)NC(=O)Cc1ccsc1 (stereo not drawn) | 5.66% (inactive)
11 | COc1ccc(OC)c(NC(=O)c2cc3ccccc3cc2OC)c1 | -7.06% (inactive)
12 | N#Cc1cc2c(=O)n3ccccc3nc2n(-c2ccccc2Cl)c1=O | -12.7% (inactive)
13 | Cc1nnc2ccc(-c3ccc(NS(=O)(=O)c4ccc(Cl)s4)cc3)nn12 | 10.5% (inactive)
14 | CC(C(=O)O)c1ccc(N2Cc3ccccc3C2=O)cc1 (stereo not drawn) | -4.48% (inactive)
15 | CC(C)(C)NC(=O)NC(=O)COc1ccccn1 | 5.18% (inactive)
16 | COc1cc2[nH]c(=O)n(CCCC(=O)NC3CCCCC3)c(=O)c2cc1OC | -1.25% (inactive)
17 | COc1ccc(CN(C(=O)Cn2nnc(-c3ccc(C)o3)n2)C(C(=O)NCC2CCCO2)c2ccco2)cc1 (stereo not drawn) | -8.44% (inactive)
18 | C=CCn1c(O)c(C2=c3ccccc3=NC2=O)s/c1=N/c1nccs1 | -12.6% (inactive)
19 | COc1ccccc1NC(=O)c1ccccc1NC(=O)c1ccccn1 | -11.9% (inactive)

Row | Compound | activity change, negative = cytotoxicity
20 | COc1cc2ccccc2cc1C(=O)Nc1ccc(Cl)cn1 | -22.3% (inactive)
21 | S=C(Nc1ccccc1)N1CCn2c(nc3ccccc32)C1 | -6.92% (inactive)
22 | CN(C)c1ccc(/C=C/C(=O)c2ccc3c(c2)OCO3)cc1 | -23.4% (inactive)
23 | COc1ccccc1CNC(=O)CSC1=NCCS1 | 1.93% (inactive)
24 | Cc1ccc(CNCCCSc2ncccn2)cc1 | -8.7% (inactive)
25 | CC(C)C(NC(=O)c1ccccc1NC(=O)C(C)(C)C)C(=O)N1CCOCC1 (stereo not drawn) | 5% (inactive)
26 | CCC(=O)N(CCC1(C(C)C)CCOC(C)(C)C1)Cc1ccco1 (stereo not drawn) | -3.81% (inactive)
27 | CCCCN1C(=O)/C(=C/C=C2\Oc3ccccc3N2CC)SC1=S | -20.3% (inactive)
28 | COc1ccc2c(CC(=O)Nc3ccccc3OC)coc2c1 | -3.21% (inactive)
29 | COc1ccc(-c2nc(CS(=O)(=O)CC(=O)NCCc3ccccc3)c(C)o2)cc1 | -6.93% (inactive)
30 | O=C(CSc1nnc(CNc2ccc(F)cc2)o1)c1ccccc1 | 4.08% (inactive)
31 | COc1ccc(OC)c(/C(O)=C/C(=O)C(=O)Nc2cc(C)ccc2OC)c1 | -1.12% (inactive)
32 | CCOc1ncccc1C(=O)OCc1ccccc1 | -8.04% (inactive)
33 | COc1cc(Nc2nc3ccccc3n3nnnc23)cc(OC)c1OC | -9.03% (inactive)
34 | O=C(NCc1ccccn1)c1ccc(Cn2c(=S)[nH]c3ccc(Br)cc3c2=O)cc1 | -1.11% (inactive)
35 | Cc1cccc(N2CCN(C(=O)c3cc4ccccc4oc3=O)CC2)c1C | 5.98% (inactive)
36 | COc1ccccc1C1C2=C(COC2=O)Nc2cc3c(cc21)OCO3 (stereo not drawn) | -19.8% (inactive)
37 | CCN1C(=O)c2cccc3c(S(=O)(=O)Nc4nc(C)cs4)ccc1c23 | 0.851% (inactive)
38 | C=CCN1C(=O)/C(=C/c2ccc(-c3ccc(F)cc3)o2)SC1=S | -18.7% (inactive)
